# In PubChem BioAssay (NCI):
# This is part of a sample that, as a whole, favours compounds with a hit. Of some 83,000 tested, about 20% had one in any assay.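 In brief: 96-well plates, 48 h treatment, single concentration, percent growth endpoint.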 Values without a mark were called inactive. Active and inactive are the calls of the source. The calls were made as follows: active = growth percent below 10; inactive = the rest.
# Key:
# Assay in all cases: NCI-60 one-dose screen, 48 h (100 = growth as untreated, 0 = no growth, -100 = all killed)
# Settings in all cases: 10 µM unless noted
# EKVX NSCLC = tested on: EKVX NSCLC
# SN12C renal = tested on: SN12C renal
# UO-31 renal = tested on: UO-31 renal
# TK-10 renal = tested on: TK-10 renal
# ACHN renal = tested on: ACHN renal
# CAKI-1 renal = tested on: CAKI-1 renal
# A498 renal = tested on: A498 renal
# MOLT-4 leukemia = tested on: MOLT-4 leukemia
# RPMI-8226 leukemia = tested on: RPMI-8226 leukemia
# OVCAR-8 ovarian = tested on: OVCAR-8 ovarian
# OVCAR-5 ovarian = tested on: OVCAR-5 ovarian
# OVCAR-4 ovarian = tested on: OVCAR-4 ovarian
# SK-OV-3 ovarian = tested on: SK-OV-3 ovarian
# IGROV1 ovarian = tested on: IGROV1 ovarian
# OVCAR-3 ovarian = tested on: OVCAR-3 ovarian
# HS 578T breast = tested on: HS 578T breast
# NCI/ADR-RES ovarian = tested on: NCI/ADR-RES ovarian
# CCRF-CEM leukemia = tested on: CCRF-CEM leukemia
# SR leukemia = tested on: SR leukemia
SMILES,growth (EKVX NSCLC) [%],growth (SN12C renal) [%],growth (UO-31 renal) [%],growth (TK-10 renal) [%],growth (ACHN renal) [%],growth (CAKI-1 renal) [%],growth (A498 renal),growth (MOLT-4 leukemia),growth (RPMI-8226 leukemia) [%],growth (OVCAR-8 ovarian) [%],growth (OVCAR-5 ovarian) [%],growth (OVCAR-4 ovarian) [%],growth (SK-OV-3 ovarian),growth (IGROV1 ovarian) [%],growth (OVCAR-3 ovarian),growth (HS 578T breast),growth (NCI/ADR-RES ovarian),growth (CCRF-CEM leukemia) [%],growth (SR leukemia) [%]
COc1ccc(-c2[nH]nc(N)c2-c2cc(OC)c3c(c2)OCO3)cc1,72.9,52,68.1,84.8,73.8,53.4,43.2%,25.7%,81.3,77.2,70,89.3,76.7%,73.9,64.9%,40.4%,8.74% (active),,
CCOC(=O)C1=C(C)NC(C)=C(C(=O)OCC)C1(C)C,108,97,100,109,106,,108%,97%,94.8,102,99.7,,110%,131,112%,107%,122%,94.4,90.6
COc1ccc(-c2c(N)n[nH]c2-c2cc3c(c(OC)c2OC)OCO3)cc1,92.4,92.5,84,101,96.9,,75.7%,96.5%,57.5,104,85.5,99.1,,96.4,108%,83.3%,96.8%,,
COc1ccc(C2=C(c3cc(OC)c(OC)c(OC)c3)C(=O)CC2)cc1,,26.4,46.2,60.6,37.8,53.5,-4.31% (active),17.4%,14.1,22.8,33.1,49,7.01% (active),27.9,-65.4% (active),6.1% (active),-49.4% (active),,15.7
O=C(Nc1ccc2c(c1)OCCO2)C(=O)c1c[nH]c2ccccc12,52.9,42.4,50.9,75.1,57.4,49.7,26.3%,16.8%,21.6,,45.2,51.2,,44.5,-45.1% (active),13.1%,-30.3% (active),,
CCN(CC)CCOc1ccc(Cl)c(C)c1,,108,86.5,116,104,102,103%,99.8%,99.9,104,101,117,98.1%,99.6,95.1%,103%,102%,98.4,92.3
COc1ccc(-c2ccc(C)n2-c2ccc(-c3nc4cc(Cl)ccc4s3)cc2)cc1,90.3,90.5,85,81.6,108,79.9,91.4%,,,104,74.6,84.8,96.7%,54.9,109%,103%,95.8%,,76.9
O=C(CSC1CCc2ccccc21)N/N=C/c1ccccc1O (configuration not stated),,59.9,20,37.1,34,,101%,2.59% (active),71.5,57.3,78.1,38.1,50%,27.4,20.6%,84.9%,24.1%,18.2,17.7
